Test results from the supplement of paper PMC8387472.
Where “and” joins values, the source holds several entries; their conditions need not be identical. Identical values can stand only once. Counter-ions that a name gives are not always drawn. ± gives the standard deviation of the averaged measurements.

Test system: mESC LDLR-Dup GFP reporter (SpCas9 MH-deletion repair)
Test: fraction of GFP+ cells relative to DMSO control (fold change); higher = more MH-deletion repair to in-frame LDLR (or more editing)
Conditions: 2 µM; 7 days post-transfection

SMILES | fraction of GFP+ cells
Nc1nc(N)c(N=O)c(OCC2CCCCC2)n1 | 0.999 ± 0.11
O=c1[nH]c(=O)n(C2CC(O)C(CO)O2)cc1Br (stereo not given) [Bromodeoxyuridine (BrdU)] | 1.79 ± 0.2
N#Cc1ccc(COC[C@H]2O[C@@H](n3c(NCc4ccc(Cl)c(Cl)c4)nc4c(N)ncnc43)[C@H](O)[C@@H]2O)cc1 | 1.89 ± 0.17
O=c1cc(N2CCOCC2)oc2c(-c3cccc4c3sc3ccccc34)cccc12 | 0.732 ± 0.4
CC(=O)c1c(C)c2cnc(Nc3ccc(N4CCNCC4)cn3)nc2n(C2CCCC2)c1=O | 1.36 and 0.964
C[C@@H](N)c1ccc(C(=O)Nc2ccnc3[nH]ccc23)cc1 | 1.54 ± 0.27
O=C(NCCN1CCOCC1)Nc1ccc(C(=O)/C=C/c2cccc(N3CCOCC3)n2)cc1 | 1.18 ± 0.16
CN(C)CC(=O)Nc1ccc2[nH]c(=O)c3ccccc3c2c1 | 1.02 ± 0.06
O=C(O)c1cc2cccc([N+](=O)[O-])c2[nH]1 | 1.04 ± 0.19
COc1nc(OCc2cccc(-c3ccccc3)c2C)ccc1CNCCNC(C)=O [bms202 (PD-1/PD-L1 inhibitor 2] | 1.04 ± 0.3
C=CC(=O)N1C/C(=C\c2ccc([N+](=O)[O-])cc2)C(=O)/C(=C/c2ccc([N+](=O)[O-])cc2)C1 | 0.723 ± 0.13
O=C(O)c1cc(=O)[nH]c(=O)[nH]1 [Orotic acid (6-Carboxyuracil)] | 0.847 ± 0.26
CN1CCc2c(c3ccccc3n2Cc2ccc(C(=O)NO)cc2)C1 [Tubastatin A HCl] | 0.623 ± 0.15
C=C1C(=O)O[C@H]2[C@H]1CC/C(C)=C/CC[C@@]1(C)O[C@@H]21 [(-)-Parthenolide] | 0.606 ± 0.018
CC(C)(C)OC(=O)Nc1ccc(-c2cc(C(=O)NCCCCCCC(=O)NO)no2)cc1 | 0.902 ± 0.059
CS(=O)(=O)c1ccc(-c2nnc(/C=C/c3nnc(-c4ccc(C#N)cc4)o3)n2-c2ccccc2Cl)nc1 | 0.816 ± 0.089
CC(C)(CNC(=O)c1cccc(-c2noc(C(F)(F)F)n2)c1)c1coc(-c2ccccc2)n1 | 0.849 ± 0.2
O=CN1CC/C(=C/c2ccc3c(c2)OCO3)C1=O | 0.833 ± 0.28
CC[C@H](CO)Nc1nc(NCc2ccccc2)c2ncn(C(C)C)c2n1 [Roscovitine (Seliciclib,CYC202)] | 1.06 ± 0.096
Cc1nc(N(C)C(=O)Cc2ccc(-c3ccccn3)cc2)sc1S(N)(=O)=O [Pritelivir (BAY 57-1293)] | 1.01 ± 0.22
CN1CCN(c2ccc(Nc3ncc4cc(C#N)c(=O)n(C5CCCC5)c4n3)cc2)CC1 | 0.705 ± 0.077
CNCc1ccc(-c2cc(-c3nc(-c4ccc(S(=O)(=O)C(C)C)cc4)cnc3N)on2)cc1 | 0.301 ± 0.12
Cn1cc(/C=C/C(=O)c2cccc(F)c2)cc1/C=C/C(=O)NO | 0.876 ± 0.1
C[C@@H](N)[C@H]1CC[C@H](C(=O)Nc2ccncc2)CC1 | 1.31 ± 0.91
C#Cc1cccc(Nc2ncnc3cc(OC)c(OCCCCCCC(=O)NO)cc23)c1 | 0.66 ± 0.054
